Screening data: PubChem BioAssay, National Center for Advancing Translational Sciences (NCATS)
HepG2 tox – qHTS for Inhibitors of TGF-b: Cytotox Counterscreen | HepG2 CAGA-GFP viability, ATP luminescence, 18 h | Potency, µM (doses to about 46.1 µM), for the others: at the top dose activity change, negative = cytotoxicity, hits mostly cytotoxic | 410,000 compounds, 0.76% hits | AID 588856, 2011; also: potency is read from the fitted curve at half-maximal effect
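HepG2 CAGA-GFP cells (1000/well, DMEM with 1% FBS) received compound, then TGF-beta at 500 pg/mL final, and were incubated 18 hours at 37 degrees C. Viability was read by CellTiter-Glo luminescence. Media-only wells were set as complete cell-killing and DMSO as no toxicity.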
TGFb SMAD3 inh – qHTS for Inhibitors of TGF-b; 410,000 compounds, 1.2% hits; Potency, µM (doses to about 46.1 µM), for inactives: at the top dose activity, negative = inhibition, actives largely listed as inhibitors; HepG2 CAGA-GFP TGF-b/SMAD3 reporter, GFP fluorescence, 18 h; TGF-beta stimulated, 500 pg/mL final; also: potency is read from the fitted curve at half-maximal effect; % is scaled to controls: 0 for no effect and ±100 for the full control effect; nearly all actives have a fitted effect of over 65% in size
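Read-out: total well GFP (ex488/em500-530) summed from mean per-cell fluorescence. Cells: HEPG2 CAGA-GFP, 1% FBS DMEM, 18 h at 37 degrees C with 500 pg/mL final TGF-beta. Unstimulated wells served as the full-inhibition control; stimulated DMSO wells = 0%.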
ASM inhibitor – Inhibitors of Secretory Acid Sphingomyelinase (S-ASM): qHTS. Sphingomyelin phosphodiesterase (Homo sapiens), P17405. placental ASM, HMU-PC fluorogenic substrate, 60 min. Potency, µM (doses to about 57.5 µM), inactives show top-dose activity change, negative = inhibition, usual class: inhibitors. 340,000 compounds, 0.006% hits; also: potency is read from the fitted curve at half-maximal effect
Target sequence (P17405 47-631 limits assumed): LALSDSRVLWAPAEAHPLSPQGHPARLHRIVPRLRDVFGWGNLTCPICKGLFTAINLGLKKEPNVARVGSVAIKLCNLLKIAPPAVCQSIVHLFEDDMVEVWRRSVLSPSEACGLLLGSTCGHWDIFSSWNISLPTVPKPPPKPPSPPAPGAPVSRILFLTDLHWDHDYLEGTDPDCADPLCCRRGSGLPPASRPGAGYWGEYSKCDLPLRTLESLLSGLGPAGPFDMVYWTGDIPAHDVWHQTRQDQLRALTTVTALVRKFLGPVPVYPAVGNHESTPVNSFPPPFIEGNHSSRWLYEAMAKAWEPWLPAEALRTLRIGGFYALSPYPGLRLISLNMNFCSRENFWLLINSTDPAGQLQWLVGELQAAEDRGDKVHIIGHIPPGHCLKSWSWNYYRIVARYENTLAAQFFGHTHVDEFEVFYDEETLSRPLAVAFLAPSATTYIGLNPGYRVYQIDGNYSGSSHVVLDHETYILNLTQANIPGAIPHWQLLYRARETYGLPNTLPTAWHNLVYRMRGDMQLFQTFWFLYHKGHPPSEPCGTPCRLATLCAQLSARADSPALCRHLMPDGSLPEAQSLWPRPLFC
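qHTS format. ASM enzyme prepared from human placenta hydrolyses the fluorogenic substrate HMU-PC0 (9 uM final) over 60 min at 37 °C after a 10 min compound preincubation.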
DT40 TDP1 no CPT – qHTS for Inhibitors of human tyrosyl-DNA phosphodiesterase 1 (TDP1): qHTS in cells in absence of CPT. DT40 Tdp1-/- hTDP1 cells, no CPT, ATP luminescence, 48 h. AID 686978, 2013. 420,000 compounds, 15% hits. Potency, µM (titrated, usually from 46.2 µM), for the others: at the highest dose activity change, negative = growth inhibition, hits mostly inhibitors; also: potency is read from the fitted curve at half-maximal effect; % is scaled to controls: 0 for no effect and ±100 for the full control effect; nearly all actives have a fitted effect of over 55% in size
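Camptothecin absent (DMSO only). Human TDP1-complemented DT40 knockout cells, 400 cells/well, 37 °C for minimum 48 hr; ATP measured via CellTiter-Glo, 30 min dark incubation, luminescence.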
TDP1 cell CPT – qHTS for Inhibitors of human tyrosyl-DNA phosphodiesterase 1 (TDP1): qHTS in cells in presence of CPT; AID 686979, 2013; 420,000 compounds, 12% hits; chicken DT40 Tdp1-/-;hTDP1 cells + 20 nM CPT, ATP luminescence, 48 h; Potency, µM (top dose mostly 46.2 µM), for inactives: at the highest dose activity change, negative = growth inhibition, usual class: inhibitors; also: potency is read from the fitted curve at half-maximal effect; % is scaled to controls: 0 for no effect and ±100 for the full control effect; nearly all actives have a fitted effect of over 55% in size
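Chicken DT40 Tdp1-/- cells stably complemented with human TDP1 were seeded at 400 cells/well in medium containing 20 nM camptothecin, exposed to pin-transferred compounds, and grown at 37 °C for at least 48 hr. Viability was read as ATP luminescence.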
IL-1B inflam inh – qHTS for Inhibitors of Inflammasome Signaling: IL-1-beta AlphaLISA Primary Screen; THP-1 LPS/ATP IL-1B secretion, AlphaLISA, 16 h; hits give low values; activity change, % at 57.5 µM; 360,000 compounds, 4.7% hits; in the data active = activity change below about -50%; inconclusive = mostly about -30% to -49%; also: % is scaled to controls: 0 for no effect and ±100 for the full control effect
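Secreted IL-1B measured by AlphaLISA bead assay after 16 h compound exposure of THP-1 cells; compounds (final up to 57.5 uM) added 1 h before LPS (250 ng/mL) and ATP (1.25 mM) stimulation; lower signal means less secretion.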
* marks the source's active call; other numbers are inactive results; ? = inconclusive; . = not tested or not shown. Only some compounds are listed: those with a hit (about 19% of all), similar ones and a draw of the others. Unless noted, calls follow the shape of the dose curve; as a rule, active = well fitted curve in the direction sought with a large enough effect; inconclusive = small, poorly fitted or top-dose-only effect, or another doubt; inactive = no such curve, though single readings can be large; an effect the other way counts as inactive or inconclusive.

SMILES	HepG2 tox	TGFb SMAD3 inh	ASM inhibitor	DT40 TDP1 no CPT	TDP1 cell CPT	IL-1B inflam inh
Cc1ccc2c(C)c(C(=O)N(C)C(C)c3ccon3)oc2c1C (configuration not stated)	-13%	-6%	-2%	16µM*	?	-9
O=C(CSc1nnc(-c2ccc(Cl)cc2)n1Cc1ccco1)NCc1ccc2c(c1)OCO2	-28%	?	-1%	26µM*	?	-23
COC(=O)C1(C)CCCC2(C)C3CCC(C(C)C)C(CO)C3C(CO)CC12 (configuration not stated)	-40%	-14%	.	?	?	-60*
S=C(NCc1ccco1)N1CCN(c2ccc(Cl)cc2)CC1	2%	-6%	-2%	23µM*	-4%	-7
COc1ccccc1CNC(=O)CNCCc1ccc(OC)c(OC)c1	0%	-14%	2%	2%	?	?
CCOc1ccccc1NC(=O)Cn1c(=O)n(-c2ccccc2)c(=O)c2c1c1cc(C)ccc1n2C	4%	1%	.	5%	2%	.
COC(=O)[C@@]12C[C@@H](CC(=O)N3CCN(C(=O)C4CC4)CC3)C(=O)N(Cc3ccc4c(c3)OCO4)C1=CCC(C)(C)C2	.	.	.	16µM*	?	5
O=C(Nc1ccc(S(=O)(=O)N2CCOCC2)cc1)c1ccc(CN2CCc3ccccc3C2)cc1	-16%	-7%	-2%	0.92µM*	1.2µM*	?
COc1ccc(C(=O)N2CCCC(Nc3ccc(C)c(C)c3)C2)c(OC)n1 (configuration not stated)	2%	4%	-3%	-2%	-5%	-2
CCOC(=O)c1c(NC(=O)Cc2ccccc2)sc2c1CCN(C)C2	-27%	6%	7%	13µM*	?	?
COc1ccc(/C=C/c2ccncc2)c2ccccc12	-40%	?	11%	?	-21%	12
COCC1CCN(Cc2cn(C)nc2-c2cccc(Cl)c2)C1 (configuration not stated)	3%	8%	9%	-1%	8%	8
CCN(C(=O)c1nn(C)c2c1CSc1ccccc1-2)c1cccc(C)c1	-33%	?	.	21µM*	12µM*	.
O=C(Nc1cc(Cl)ccc1O)c1cc2n(n1)C(C(F)(F)F)CC(c1ccc3c(c1)OCO3)N2 (configuration not stated)	-39%	?	?	16µM*	23µM*	-87*
O=C(NC1CCCCC1)c1cccc(OCc2ccccc2)c1	-2%	-7%	-1%	?	?	-74*
C[C@@]12C=Cc3occc3[C@H]1CC[C@]13CC(=O)[C@@H](CC[C@H]12)C3	-35%	?	.	.	.	.
CCN(CC)C(=O)[C@H]1CC(CC(=O)NCC23CC4CC(CC(C4)C2)C3)C(=O)N2CCc3c([nH]c4ccccc34)[C@]12C (some centres not stated)	0%	0%	-9%	8.2µM*	16µM*	?
Cc1c(C(=O)N2CCC(C)CC2)c(S(=O)(=O)NCc2ccc(Cl)cc2)c(C)n1C	-28%	-31%	.	-27%	?	.
CCCCOc1ccc(S(=O)(=O)NCc2csc(C)n2)cc1	-64%	1%	3%	23µM*	13µM*	?
O=C(Cc1ccc(Cl)cc1)Nc1ccc(Br)cn1	-23%	-11%	-1%	-3%	-1%	-3
COc1ccc2[nH]c3c(c2c1)CCN1C(=O)C(CC(=O)NCC24CC5CC(CC(C5)C2)C4)C[C@H](C(=O)N2CCOCC2)[C@@]31C (some centres not stated)	-18%	?	-2%	?	?	?
Cc1oc(-c2cccc(Cl)c2)nc1CN1CCCC(C(=O)N2CCN(c3ccc(F)cc3)CC2)C1 (configuration not stated)	-32%	?	.	9.2µM*	7.3µM*	.
CCSc1nsc(NC(=O)Nc2ccccc2F)n1	-39%	?	?	16µM*	18µM*	-93*
CCOc1ccccc1N1CCN(C(=O)CCCc2nc3ccccc3s2)CC1	-4%	?	-1%	16µM*	?	5
COc1ccc(Cl)cc1NC(=O)CCCn1c(=O)c2cccn2c2cccnc21	-21%	?	.	?	?	2
SMILES	HepG2 tox	TGFb SMAD3 inh	ASM inhibitor	DT40 TDP1 no CPT	TDP1 cell CPT	IL-1B inflam inh
CCN1CCN(Cc2cc(=O)oc3ccc(C)cc23)CC1	5%	2%	3%	-9%	-9%	-12
CCOc1ccc(CN2CCN(Cc3ccc4c(c3)c3ccccc3n4CC)CC2)cc1	-76%	10µM*	.	15µM*	?	.
COc1ccc(C(C)(O)c2nc(-c3ccc(F)cc3OC)cs2)cc1 (configuration not stated)	-22%	-16%	.	10µM*	8.2µM*	46
Cc1ccccc1-c1nc(N(C)C)c2ccccc2n1	.	.	.	-18%	-26%	.
CC1(OC(=O)C2CCCC2)C(=O)C=C2C=C(c3ccsc3)N(C3CCCC3)C=C2C1=O (configuration not stated)	-5%	-2%	21%	?	?	10
Cc1cc(C)n(-c2nc3sc4c(c3c3nnc(SCC(N)=O)n23)CC(C)(C)OC4)n1	-19%	7%	12%	-24%	5%	-21
CC1=C(C(=O)N(C)C)CC(CC(=O)NC2CCCC2)C(=O)N1CCC1=CCCCC1 (configuration not stated)	-9%	9%	.	-25%	-2%	8
CCOC(=O)C1(C)CCN1C(=O)COc1ccc(C(C)(C)C)cc1 (configuration not stated)	-22%	2%	.	21µM*	21µM*	33
CCOC(=O)c1c(CN2CCOCC2)n(-c2ccccc2)c2cc(Br)c(O)c(CN(C)C)c12	-26%	?	-2%	?	?	?
O=C(O)c1cc(S(=O)(=O)N2CCCCC2)ccc1N1CCCC1	11%	0%	3%	17%	-8%	17
O=c1c2sccc2nc(SCc2cc(=O)n3cc(Br)ccc3n2)n1Cc1ccccn1	-25%	-10%	5%	21µM*	21µM*	-53*
CCOCCOC(=O)c1ccc2c(c1)N(Cc1ccccc1C#N)C(=O)c1ccccc1S2(=O)=O	-26%	-38%	.	?	?	.
COc1cc2nc(N(CCCN(C)C)C(=O)c3ccc(S(=O)(=O)N4CCc5ccccc5C4)cc3)sc2cc1OC	-62%	10%	-3%	?	?	-96*
COc1ccc(Cc2c(C)nn(-c3nc(C)c(C(=O)Nc4cccc(C(C)=O)c4)s3)c2C)cc1	-9%	?	.	12µM*	9.2µM*	.
CCN1CCN(c2c(Cl)cccc2NC(=O)c2ccc([N+](=O)[O-])cc2)CC1	-15%	-22%	-2%	-10%	-29%	-12
